High-throughput results deposited in PubChem by National Center for Advancing Translational Sciences (NCATS).
HepG2 viability: counter-screen for TGF-b inhibitors: cytotoxicity in HepG2 cells; AID 588856; Potency, µM (top dose mostly 46.1 µM), for inactives: at the highest dose activity change, negative = cytotoxicity, usual class: cytotoxic; 410,000 compounds, 0.76% hits; HepG2 CAGA-GFP viability, ATP luminescence, 18 h
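HepG2 CAGA-GFP cells (1000/well, DMEM with 1% FBS) received compound, then TGF-beta at 500 pg/mL final, and were incubated 18 hours at 37 degrees C. Viability was read by CellTiter-Glo luminescence. Media-only wells were set as complete cell-killing and DMSO as no toxicity.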
TDP1 cell CPT: growth inhibition of DT40 Tdp1-/-;hTDP1 cells with camptothecin (screen for TDP1 inhibitors); chicken DT40 Tdp1-/-;hTDP1 cells + 20 nM CPT, ATP luminescence, 48 h; Potency, µM (doses to about 46.2 µM), for the others: top-dose activity change, negative = growth inhibition, most hits filed as inhibitors; 420,000 compounds, 12% hits; AID 686979; further: on the % scale 0 is the no-effect control and ±100 the full control effect; nearly all actives have a fitted effect of over 55% in size
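Chicken DT40 Tdp1-/- cells stably complemented with human TDP1 were seeded at 400 cells/well in medium containing 20 nM camptothecin, exposed to pin-transferred compounds, and grown at 37 °C for at least 48 hr. Viability was read as ATP luminescence.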
HT1080-NT tox: kills 2HG-producing HT-1080-NT fibrosarcoma cells | HT-1080-NT fibrosarcoma viability, CellTiter-Glo ATP luminescence, 48 h | Potency, µM (highest dose often 46.1 µM), without a hit: at the top dose activity, negative = less viability, hits mostly cytotoxic | 360,000 compounds, 1.6% hits;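 further: NT is the 2HG producing partner of a matched IDH1 knockdown line; 0% = DMSO-treated cells and -100% = media-only wells without cells; nearly all actives have a fitted effect of over 55% in size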
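Viability by CellTiter-Glo luminescence after 48 h compound exposure at 37C of HT-1080-NT cells (750/well, RPMI, 5% FBS). % activity scaled between DMSO wells and medium-only wells, then curve-fitted and categorized by curve class.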
TDP1 cell noCPT: qHTS for Inhibitors of human tyrosyl-DNA phosphodiesterase 1 (TDP1): qHTS in cells in absence of CPT | DT40 Tdp1-/- hTDP1 cells, no CPT, ATP luminescence, 48 h | Potency, µM (top dose mostly 46.2 µM), without a hit: top-dose activity change, negative = growth inhibition, usual class: inhibitors | 420,000 compounds, 15% hits; further: on the % scale 0 is the no-effect control and ±100 the full control effect; nearly all actives have a fitted effect of over 55% in size
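Growth kinetics read by CellTiter-Glo luminescence after ≥48 hr at 37 °C. Cells: DT40 Tdp1-/- stably carrying human TDP1, 400 per well, compound exposure in the absence of CPT (DMSO vehicle).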
TGFb inhibitor: TGF-b pathway inhibition; Potency, µM (highest dose often 46.1 µM), without a hit: at the highest dose activity, negative = inhibition, actives largely listed as inhibitors; HepG2 CAGA-GFP TGF-b/SMAD3 reporter, GFP fluorescence, 18 h; TGF-beta stimulated, 500 pg/mL final; AID 588855; 410,000 compounds, 1.2% hits; further: on the % scale 0 is the no-effect control and ±100 the full control effect; nearly all actives have a fitted effect of over 65% in size
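HEPG2 CAGA-GFP reporter cells (1000/well, DMEM with 1% FBS) received compounds, then recombinant TGF-beta at 500 pg/mL final for 18 hours at 37 degrees C. Per-cell GFP summed per well was normalised to unstimulated and stimulated DMSO controls before curve fitting.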
HT1080 IDH1KD tx: toxicity to HT-1080 IDH1 knockdown cells (counter line); 360,000 compounds, 2% hits; HT-1080 IDH1 knockdown viability, ATP luminescence, 48 h; Potency, µM (doses to about 46.1 µM), inactives show top-dose activity, negative = toxicity, usual class: cytotoxic;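 further: 0% = DMSO wells and -100% = cell-free medium wells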
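HT-1080-IDH1KD cells (IDH1 knocked down), 750/well in RPMI with 5% FBS, treated with compound 48 h at 37 degrees C. Viability by CellTiter-Glo luminescence, normalised to DMSO and no-cell wells; concentration-response curves classed.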
An asterisk follows results filed as active; ? = inconclusive; nt = no result shown; [ ] = another dose, or the depositor's remark. This is a sample that favours compounds with a hit; in the whole collection about 17% have one here. The call rests on the fitted dose curve; in most records, active means well fitted curve in the direction sought with a large enough effect; inconclusive means small, poorly fitted or top-dose-only effect, or another doubt; inactive means no such curve, though single readings can be large; an effect the other way counts as inactive or inconclusive. Potency means the concentration at half of the fitted maximal effect.

SMILES	HepG2 viability	TDP1 cell CPT	HT1080-NT tox	TDP1 cell noCPT	TGFb inhibitor	HT1080 IDH1KD tx
Oc1ccc(C=NNc2ccccn2)c(O)c1	1%	4.1µM*	-27%	2.9µM*	-6%	?
O=C(NCCCN1CCCC1=O)c1sc2ccccc2c1Cl	-24%	0%	-11%	-12%	1%	5%
COC(=O)COc1ccc2c(c1)O/C(=C\c1cccc([N+](=O)[O-])c1)C2=O	5%	18µM*	2%	13µM*	0%	-1%
CCc1ccc(NC(=O)c2cc(S(=O)(=O)NC3CCCC3)ccc2F)cc1	-70%	13µM*	nt	16µM*	?	nt
COc1ccc(CNC(=S)Nc2ccccc2)cc1Cl	-27%	-22%	-4%	-10%	?	-9%
Cc1ccc(OCCn2cc(/C=C3\C(=O)NN(c4ccccc4)C3=O)c3ccccc32)cc1	-2%	16µM*	3%	26µM*	-10%	2%
Cc1ccc(OCC(=O)Nc2ccc(S(=O)(=O)N(Cc3ccccc3)c3ccccc3)cc2)cc1	-56%	18µM*	nt	4.6µM*	?	nt
Cc1ccc(Nc2nc(N)c([N+](=O)[O-])c(N3CCOCC3)n2)cc1C	-10%	23µM*	-2%	21µM*	2%	-1%
O=C(CN1CCCN(Cc2cccc(F)c2)S1(=O)=O)Nc1ccc2c(c1)OCCO2	-12%	?	nt	?	?	nt
CC(C)c1ccc(NC(=O)Nc2nc(C(C)N)cs2)cc1 (configuration not stated)	-85%	15µM*	?	15µM*	18µM*	21µM*
COc1ccc(N2C(=O)CS(=O)(=O)C23C(=O)N(Cc2ccc(F)cc2)c2ccc(C)cc23)cc1 (configuration not stated)	-54%	?	nt	15µM*	12%	nt
CCn1ccnc1CN(C)Cc1cn(-c2ccccc2)nc1-c1ccc(OC)cc1F	-32%	?	-19%	?	-17%	-30%
Cc1ccc(C)c(NC(=O)c2nnn(Cc3ccc(F)cc3Cl)c2N)c1	-14%	15µM*	nt	6.5µM*	?	nt
Cc1ccc(Cl)cc1N1CCN(C(=O)CCCn2c(=O)c3cccn3c3cccnc32)CC1	-32%	?	-1%	29µM*	?	-2%
Fc1ccc(NC(=S)N/N=C/c2cccc(Br)c2)c(F)c1	-2%	6.5µM*	?	4.1µM*	-6%	2%
O=C(Oc1nsnc1N1CCOCC1)N(c1ccccc1)c1ccccc1	-4%	6%	6%	-16%	-14%	-3%
COC(=O)C(CCSC)NC(=O)C1CCN(c2ncnc3c2nc2n3CCCCC2)CC1 (configuration not stated)	-1%	-3%	nt	-17%	-20%	nt
O=C(NCC1CCC2(CCN(Cc3cccc(-c4ccco4)c3)CC2)O1)c1ccccc1 (configuration not stated)	nt	-12%[9.04 µM]	nt	-23%	nt	nt
Cc1ccc2nc(Nc3ccccc3)c(C=O)c(=O)n2c1	7%	7%	14%	-3%	0%	21%
O=C(COc1ccc(C(=O)c2ccccc2)cc1)Nc1cccnc1	-12%	5.2µM*	?	2.9µM*	-18%	-26%
CC1(C(=O)Nc2ccccc2F)CCN1C(=O)Cc1ccc(-c2ccccc2)cc1 (configuration not stated)	-14%	?	?	15µM*	-19%	?
O=C(Nc1ccccc1-c1ccccc1)c1ccc(Cl)c([N+](=O)[O-])c1	-7%	-12%	?	?	-21%	?
Cc1ccc(S(=O)(=O)NCCc2cc3ccc(C)cc3[nH]c2=O)cc1	-1%	-23%	4%	-26%	5%	-11%
CCCCNC(=O)c1cn(CC)c2cc(N3CCN(C)CC3)c(F)cc2c1=O	-18%	-6%	10%	-28%	-3%	6%
Cn1c(=NC(=O)CCS(=O)(=O)c2ccccc2)sc2cc(F)ccc21	6%	?	3%	?	20%	-1%
SMILES	HepG2 viability	TDP1 cell CPT	HT1080-NT tox	TDP1 cell noCPT	TGFb inhibitor	HT1080 IDH1KD tx
CC1CC(C)(C)Nc2ccc(N=O)cc21 (configuration not stated)	-7%	2.3µM*	15µM*	1.8µM*	?	18µM*
COc1ccc([C@H]2CC(=O)C=C(c3cc(Cl)ccc3OC)C2)cc1	4%	13µM*	?	?	?	?
Cc1cc(=O)[nH]c(-n2nc(C)cc2C)n1	-16%	23µM*	-23%	23µM*	-9%	?
CCOc1cc(/C=N/Nc2cccc(C(=O)O)c2)ccc1OC(=O)c1ccccc1	-12%	7%	-19%	?	-2%	-16%
CCOC(=O)c1ccc(NC(=O)c2ncn3c2C(=O)N[C@H](C)C3)cc1	3%	-17%	23%	-28%	1%	23%
CC(C)(C)n1nnnc1C(c1ccncc1)N(Cc1ccccc1)Cc1ccco1 (configuration not stated)	-8%	?	-3%	23µM*	0%	0%
O=C(COC(=O)C1CC1)NC(=O)c1ccccc1	5%	?	0%	-6%	9%	6%
COC(=O)c1cc(C(=O)N2CCOCC2)cc([N+](=O)[O-])c1	-2%	-3%	8%	7%	6%	12%
CCOC(=O)c1sc(NC(=O)c2cccc(S(=O)(=O)N3CCN(C)CC3)c2)cc1C	-21%	-28%	?	?	-8%	?
Cc1ccc(C(=O)O)cc1NC1(c2ccccc2)C(=O)c2ccccc2C1=O	-2%	2%	nt	4%	-3%	nt
